Potency and outcome data for 19 molecules are collected here from PubChem BioAssay (NCATS).

Records with an inconclusive call do not appear. This is one part of the list. Active and inactive are the calls of the source. Unless noted, calls follow the shape of the dose curve; as a rule, active = well fitted curve in the direction sought with a large enough effect; inconclusive = small, poorly fitted or top-dose-only effect, or another doubt; inactive = no such curve, though single readings can be large; an effect the other way counts as inactive or inconclusive.

For assay [1], the target named is RecQ-like DNA helicase BLM (Homo sapiens) (UniProt P54132). Put plainly: qHTS Validation Assay for Inhibitors of Bloom's syndrome helicase (BLM) (AID 2364). Also: potency is read from the fitted curve at half-maximal effect. The gist of the method:
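BLM 50 nM in 25 mM Tris-HCl pH 8.0, 5 mM NaCl, 2 mM MgCl2, 1 mM DTT, 0.01% Tween-20, 2.5 ug/ml poly(dI-dC); 15 min cpd preinc, RT. Start: 200 nM forked DNA + 2 mM ATP (final). TAMRA read, 2 reads 2 h apart.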

Assay [2] in a line: Cytometric Cell-Based qHTS for Inhibitors of the mTORC1 Signaling Pathway in MEF (Tsc2-/-, p53-/-) Cells (AID 2660). Also: potency is read from the fitted curve at half-maximal effect. The gist of the method:
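Tsc2-/-, p53-/- MEFs (empty vector) exposed to compound 24 h at 37 C, fixed, stained with Alexa-488 anti-phospho-rpS6 Ser235/236 and propidium iodide. Acumen laser scanning; phospho-S6/PI ratio thresholded against 7.5 nM rapamycin, reported as % positive cells.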

Assay [3] in a line: High Content Imaging Cell-Based qHTS for Inhibitors of the mTORC1 Signaling Pathway in MEF (Tsc2-/-, p53-/-) Cells (AID 2666).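 Also: percent of cells scored positive for phospho-rpS6 Ser235/236 immunostaining by imaging.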 Also: potency is read from the fitted curve at half-maximal effect. In a few lines: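 Read-out: % positive cells per well, with thresholds from highest- and lowest-signal wells, based on phospho-rpS6 (Ser235/236) intensity normalized to Hoechst nuclear stain. Cells: Tsc2-/-, p53-/- MEFs carrying empty vector; compound 24 hrs, 37 degree Celsius.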

Assay [4] is described as follows: Validation screen for small molecules that induce DNA re-replication in MCF 10A normal breast cells (AID 463097). Also: nearly all actives have a fitted effect of over 60% in size. Also: potency is read from the fitted curve at half-maximal effect. The gist of the method: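 Read-out is Hoechst total nuclear intensity by fluorescence scanning imager, flagging increased high-DNA-content nuclei. Compounds were incubated with MCF 10A cells for 48 hr (37 C, 5% CO2) before 40 min staining.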
Assay [5] addresses DNA polymerase III PolC-type (Bacillus subtilis (strain 168)) (UniProt P13267). Put plainly: qHTS Validation Assay for the Inhibitors of DNA Replication in Gram-Positive Bacteria (AID 485295). Also: potency is read from the fitted curve at half-maximal effect. In a few lines: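 Double-stranded DNA product detected by PicoGreen fluorescence after EDTA quench. Compound incubated with B. subtilis holoenzyme (PolC, beta subunit, SSB, primase) before substrate addition; primed replication of M13Gori with dNTPs and NTPs at room temperature; DMSO defines 0% inhibition.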

The target in assay [6] is Tumor susceptibility gene 101 protein (Homo sapiens) (UniProt Q99816). In words: qHTS Validation Assay for Iinhibitors of HIV-1 Budding by Blocking the Interaction of PTAP/TSG101 (AID 485342; calls by dose curve). In a few lines:
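Fluorescence polarization of 50 nM FITC-PTAP peptide bound to 10 uM Tsg101 binding domain was read after 20 min room-temperature incubation with compounds, in 10 mM HEPES pH 7.5, 0.15 M NaCl, 0.01% Tween 20.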

Assay [7] is described as follows: qHTS Validation Assay to Find Inhibitors of Chronic Active B-Cell Receptor Signaling (AID 485345; active = well fitted curve in the direction sought with a large enough effect in the main read-out, with a control signal flat, not every such curve was filed as active). The gist of the method: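 TMD8 ABC-DLBCL cells with dox-inducible green luciferase–IκBα fusion and red native luciferase; compounds 46 uM–3 nM, 4 h at 37C with doxycycline in 0.5% FBS IMDM. Green/red ratio normalized to basal and 10 uM MG-132.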
In assay [8] the target is Endonuclease 4 (Escherichia coli (strain K12)) (UniProt P0A6C1). In words: Counterscreen for APE1 Inhibitors: qHTS Assay for Inhibitors of Endonuclease IV (AID 2565). In a few lines:
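Concentration-response counterscreen run identically to the APE1 assay: 15 min room-temperature preincubation of 2 nM enzyme with compound, reaction started with 50 nM quenched abasic DNA, progress taken from kinetic fluorescence.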

Assay [9] in a line: High Content Imaging Cell-Based qHTS for Inhibitors of the mTORC1 Signaling Pathway in MEF Cells (AID 2667). Also: potency is read from the fitted curve at half-maximal effect. The gist of the method: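 MEF (Tsc2-/-, p53-/-, WT Tsc2 re-expressed); cpd 24 h, 37 °C; PFA fix; Alexa-488 anti-p-rpS6 Ser235/236, PI, Hoechst; IN Cell imaging; Hoechst/Alexa-488 intensity ratio; % active cells, thresholds set from rapamycin and DMSO wells.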
Assay [10] addresses Ubiquitin carboxyl-terminal hydrolase 2 (Homo sapiens) (UniProt O75604). Put plainly: qHTS Validation Assay for Inhibitors of Ubiquitin-specific Protease USP2a Using CHOP2 as the Reporter (AID 463106). In a few lines: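 USP2 core (10nM final) was preincubated with compound for 30min at RT in 20mM Tris-HCl pH 8.0, 2mM CaCl2, 2mM beta-mercaptoethanol, 0.05% CHAPS. Ub-CHOP2 and reporter substrate (25nM each) were added, and fluorescence (Ex 485/Em 531nm) was read after 60min.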

DNA polymerase III PolC-type (Bacillus subtilis (strain 168)), sequence (P13267 whole entry, looked up): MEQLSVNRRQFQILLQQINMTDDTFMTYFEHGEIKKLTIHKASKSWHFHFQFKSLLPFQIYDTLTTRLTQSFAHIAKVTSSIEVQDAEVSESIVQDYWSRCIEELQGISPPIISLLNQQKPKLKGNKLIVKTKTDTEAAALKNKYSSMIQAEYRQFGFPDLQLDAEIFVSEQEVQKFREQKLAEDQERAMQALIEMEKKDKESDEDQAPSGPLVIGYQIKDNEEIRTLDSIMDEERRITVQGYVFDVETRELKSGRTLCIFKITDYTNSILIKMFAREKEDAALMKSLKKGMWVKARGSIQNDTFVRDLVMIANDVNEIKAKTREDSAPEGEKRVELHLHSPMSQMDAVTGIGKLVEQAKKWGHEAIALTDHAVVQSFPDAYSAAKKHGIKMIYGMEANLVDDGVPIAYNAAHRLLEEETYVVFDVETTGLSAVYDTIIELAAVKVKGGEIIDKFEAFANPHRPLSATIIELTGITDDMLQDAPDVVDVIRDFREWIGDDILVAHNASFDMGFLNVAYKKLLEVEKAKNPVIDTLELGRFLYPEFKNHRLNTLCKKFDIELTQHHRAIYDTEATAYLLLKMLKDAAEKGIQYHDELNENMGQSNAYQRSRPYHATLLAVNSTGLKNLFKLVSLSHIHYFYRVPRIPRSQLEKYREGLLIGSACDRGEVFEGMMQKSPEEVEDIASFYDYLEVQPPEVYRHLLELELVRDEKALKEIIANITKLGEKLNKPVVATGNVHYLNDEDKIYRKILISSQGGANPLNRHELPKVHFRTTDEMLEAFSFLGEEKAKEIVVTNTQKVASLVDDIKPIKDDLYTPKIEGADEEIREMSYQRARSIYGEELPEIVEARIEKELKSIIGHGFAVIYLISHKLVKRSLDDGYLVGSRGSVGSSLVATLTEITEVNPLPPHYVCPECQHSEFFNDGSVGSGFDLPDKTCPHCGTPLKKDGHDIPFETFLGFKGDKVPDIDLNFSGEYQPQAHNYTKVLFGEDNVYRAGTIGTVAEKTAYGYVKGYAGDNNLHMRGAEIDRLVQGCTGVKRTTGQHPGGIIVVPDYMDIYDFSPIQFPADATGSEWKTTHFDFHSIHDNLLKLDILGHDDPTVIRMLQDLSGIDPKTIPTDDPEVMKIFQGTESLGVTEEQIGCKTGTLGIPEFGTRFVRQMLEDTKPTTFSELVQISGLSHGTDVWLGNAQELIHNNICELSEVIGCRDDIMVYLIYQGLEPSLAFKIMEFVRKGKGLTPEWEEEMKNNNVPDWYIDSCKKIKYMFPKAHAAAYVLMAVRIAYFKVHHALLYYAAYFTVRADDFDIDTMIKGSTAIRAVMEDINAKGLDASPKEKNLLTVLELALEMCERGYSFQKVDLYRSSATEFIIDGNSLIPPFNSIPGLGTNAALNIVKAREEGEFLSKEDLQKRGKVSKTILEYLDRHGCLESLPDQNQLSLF
RecQ-like DNA helicase BLM (Homo sapiens), sequence (P54132 whole entry, looked up): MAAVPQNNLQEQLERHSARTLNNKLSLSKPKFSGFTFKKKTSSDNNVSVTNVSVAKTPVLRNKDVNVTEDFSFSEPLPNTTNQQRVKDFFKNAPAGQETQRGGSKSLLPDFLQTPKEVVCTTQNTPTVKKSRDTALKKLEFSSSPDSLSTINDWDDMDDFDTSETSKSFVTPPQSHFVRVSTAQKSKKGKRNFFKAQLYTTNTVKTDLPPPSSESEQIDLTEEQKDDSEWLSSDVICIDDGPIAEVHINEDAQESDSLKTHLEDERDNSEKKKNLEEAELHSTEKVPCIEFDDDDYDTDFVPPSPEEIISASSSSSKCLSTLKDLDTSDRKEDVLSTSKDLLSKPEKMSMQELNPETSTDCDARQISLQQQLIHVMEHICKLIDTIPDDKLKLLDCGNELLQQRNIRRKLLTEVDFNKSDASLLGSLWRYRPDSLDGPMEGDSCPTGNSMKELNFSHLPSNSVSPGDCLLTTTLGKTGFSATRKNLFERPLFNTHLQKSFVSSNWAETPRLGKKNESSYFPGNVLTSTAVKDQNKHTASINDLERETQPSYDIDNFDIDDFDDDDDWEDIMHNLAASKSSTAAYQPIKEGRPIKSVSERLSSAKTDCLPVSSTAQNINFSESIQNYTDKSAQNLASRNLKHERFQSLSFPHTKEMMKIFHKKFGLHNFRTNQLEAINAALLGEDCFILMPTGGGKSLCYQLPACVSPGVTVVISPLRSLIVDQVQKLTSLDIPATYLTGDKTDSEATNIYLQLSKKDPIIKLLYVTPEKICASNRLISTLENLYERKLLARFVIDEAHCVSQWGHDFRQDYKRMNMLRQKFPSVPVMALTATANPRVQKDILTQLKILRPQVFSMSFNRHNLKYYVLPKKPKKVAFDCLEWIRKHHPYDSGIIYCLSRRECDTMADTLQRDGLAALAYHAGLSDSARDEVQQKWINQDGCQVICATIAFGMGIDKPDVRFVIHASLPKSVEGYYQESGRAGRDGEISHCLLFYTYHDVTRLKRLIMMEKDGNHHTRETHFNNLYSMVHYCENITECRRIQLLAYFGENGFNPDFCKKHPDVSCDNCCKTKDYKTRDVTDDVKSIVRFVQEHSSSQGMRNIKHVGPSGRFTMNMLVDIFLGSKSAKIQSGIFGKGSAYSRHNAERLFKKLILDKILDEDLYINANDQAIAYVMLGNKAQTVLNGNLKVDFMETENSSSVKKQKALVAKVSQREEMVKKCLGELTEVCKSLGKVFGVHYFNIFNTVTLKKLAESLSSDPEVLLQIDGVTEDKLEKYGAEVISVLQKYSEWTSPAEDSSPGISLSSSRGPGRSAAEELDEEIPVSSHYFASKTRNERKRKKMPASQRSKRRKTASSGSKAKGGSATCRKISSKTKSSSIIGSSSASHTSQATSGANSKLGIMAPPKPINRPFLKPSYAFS
Ubiquitin carboxyl-terminal hydrolase 2 (Homo sapiens), sequence (O75604 whole entry, looked up): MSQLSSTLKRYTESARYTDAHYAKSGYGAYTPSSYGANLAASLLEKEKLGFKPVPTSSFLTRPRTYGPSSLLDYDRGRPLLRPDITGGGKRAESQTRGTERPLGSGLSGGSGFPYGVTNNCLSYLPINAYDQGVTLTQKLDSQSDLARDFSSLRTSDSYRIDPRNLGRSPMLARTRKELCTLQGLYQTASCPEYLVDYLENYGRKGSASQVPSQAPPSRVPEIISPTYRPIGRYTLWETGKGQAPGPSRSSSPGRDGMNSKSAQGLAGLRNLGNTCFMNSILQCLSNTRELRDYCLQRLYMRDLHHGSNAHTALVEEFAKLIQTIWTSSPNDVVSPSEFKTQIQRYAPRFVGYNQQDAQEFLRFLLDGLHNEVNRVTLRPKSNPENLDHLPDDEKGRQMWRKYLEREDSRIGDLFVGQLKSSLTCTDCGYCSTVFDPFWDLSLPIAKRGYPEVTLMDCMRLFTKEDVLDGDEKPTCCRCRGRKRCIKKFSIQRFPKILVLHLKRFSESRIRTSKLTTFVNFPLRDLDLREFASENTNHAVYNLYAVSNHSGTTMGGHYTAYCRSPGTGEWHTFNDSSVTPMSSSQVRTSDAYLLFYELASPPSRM
Tumor susceptibility gene 101 protein (Homo sapiens), sequence (Q99816 whole entry, looked up, the tested form may be a part): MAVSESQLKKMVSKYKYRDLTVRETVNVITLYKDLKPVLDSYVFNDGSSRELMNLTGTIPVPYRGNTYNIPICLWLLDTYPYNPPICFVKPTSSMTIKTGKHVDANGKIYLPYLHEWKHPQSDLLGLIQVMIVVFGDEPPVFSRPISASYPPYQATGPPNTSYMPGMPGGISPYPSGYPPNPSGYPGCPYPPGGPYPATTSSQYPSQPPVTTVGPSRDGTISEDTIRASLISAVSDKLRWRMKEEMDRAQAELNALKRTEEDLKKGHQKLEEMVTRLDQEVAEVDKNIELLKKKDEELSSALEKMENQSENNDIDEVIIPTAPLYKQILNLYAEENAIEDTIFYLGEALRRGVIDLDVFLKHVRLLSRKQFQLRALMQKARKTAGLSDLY

As for `O=c1c(O)c(-c2cc(O)c(O)c(O)c2)oc2cc(O)cc(O)c12`, the figures for the Potency in assay [1] and in [5] were 14.1 µM (active) and 15 µM (active), respectively. Also, the Potency result in [2], in assay [3], in [4] and in [7] was “inactive” in each case. In assay [6], the molecule was called inactive.
In the case of `CC(C)c1ccc2c(c1)c(SC(C)(C)C)c(CC(C)(C)C(=O)O)n2Cc1ccc(Cl)cc1`, the Potency in assay [1] is 28.2 µM (active); in assay [4] it was 10 µM (active); in assay [5], 21.2 µM (active). In addition, the molecule was called inactive in [8] and in [6]. Further, the Potency result in assay [2], in [3] and in assay [9] was “inactive” throughout.
As for `COc1ccc2cc([C@H](C)C(=O)O)ccc2c1`, the Potency entry in assay [1], in assay [2], in assay [9], in [4], in assay [5] and in [7] was “inactive” in each case. Moreover, the molecule was classed as inactive in [10] and in assay [6].
For the molecule `Oc1ccc2ccccc2c1SSc1c(O)ccc2ccccc12`, the Potency result in [2], in assay [3], in [9], in [5] and in assay [7] was “inactive” in each case. In assay [6], the call was inactive.
Turning to `Nc1nc(N)c(N=O)c(OCC2CCCCC2)n1`, the Potency in assay [2] and in assay [3] was 14.7 µM (active) in each case. In addition, the result in [10] and in assay [6] was inactive. Further, the Potency result in [5] is “inactive”.
Turning to `NNc1nncc2ccccc12`, the Potency result in assay [2], in assay [3], in assay [9], in assay [4], in [5] and in [7] was “inactive” in each case. In addition, the call in assay [10] and in assay [6] was inactive.
In the case of `Cc1c(OCC(F)(F)F)ccnc1CS(=O)c1nc2ccccc2[nH]1` (centres undefined), the Potency result in assay [1], in [2], in [3], in assay [9], in [4] and in assay [5] was “inactive” each time. The Potency entry in [7] is “inactive”. Moreover, the molecule was called inactive in [10] and in assay [6].
`CNC[C@H](O)c1ccc(O)c(O)c1`: the Potency result in assay [2], in [3], in [4], in assay [5] and in assay [7] was “inactive” in each case. In addition, in [9], the Potency was 26.1 µM (active). In addition, the outcome in [10] and in assay [6] was inactive.
Take `CN(C)CCCC1(c2ccc(F)cc2)OCc2cc(C#N)ccc21` (centres undefined): the Potency result in assay [2], in assay [3], in assay [9], in [4], in assay [5] and in assay [7] was “inactive” in each case. The result in assay [10] and in assay [6] was inactive.
As to `O=c1c(O)c(-c2ccc(O)cc2O)oc2cc(O)cc(O)c12`, the Potency entry in [2], in assay [3], in assay [9], in [4] and in assay [7] was “inactive” in each case. The Potency in [5] is 18.9 µM (active). Further, the molecule was classed as inactive in assay [6].
Consider `Cc1cccc(C#Cc2ccccc2)n1`, for which the Potency result in assay [2], in assay [3], in assay [9], in [4], in assay [5] and in [7] was “inactive” throughout. Further, the molecule was classed as inactive in assay [10] and in [6].
Take `OC(CN1CCN(c2cccc(Cl)c2)CC1)C(c1ccccc1)c1ccccc1` (centres undefined): the Potency entry in [2], in assay [3], in [9], in assay [5] and in [7] was “inactive” each time. The call in assay [10] and in assay [6] was inactive.
With `O=C(NCC1CCCCN1)c1cc(OCC(F)(F)F)ccc1OCC(F)(F)F` (centres undefined), the Potency result in [1] and in [4] was “inactive” in each case.
On to `O=Nc1c(-c2c(O)[nH]c3cc(Br)ccc23)[nH]c2ccccc12`, for which, in assay [9], the Potency was 2.33 µM (active). Also, the Potency entry in [4] and in assay [5] was “inactive” throughout. Further, the call in assay [10] and in assay [6] was inactive.
Regarding `CC1(C)C(=O)N(CCN2CCC(C(=O)c3ccc(F)cc3)CC2)c2ccccc21`, the Potency result in [2], in assay [3], in assay [9] and in [5] was “inactive” in each case. Moreover, the outcome in assay [10] and in assay [6] was inactive.
Take `CC1(C)NC(=O)N(c2ccc([N+](=O)[O-])c(C(F)(F)F)c2)C1=O`: the Potency result in [1], in assay [2], in assay [3], in [9], in assay [4] and in assay [5] was “inactive” each time. For the same molecule, the Potency result in [7] is “inactive”. For the same molecule, the outcome in assay [10] and in assay [6] was inactive.
As for `Nc1nc(OCc2ccccc2)c2[nH]cnc2n1`, the Potency entry in assay [2], in assay [3], in [9], in assay [4] and in [5] was “inactive” each time. Further, the call in [10] and in assay [6] was inactive.
Consider `COc1ccccc1N1CCN(CCN(C(=O)C2CCCCC2)c2ccccn2)CC1`, for which the Potency entry in assay [2], in assay [3], in assay [9], in [4], in [5] and in assay [7] was “inactive” each time. Moreover, the call in assay [10] and in assay [6] was inactive.
Turning to `O=C(c1ccccc1)c1ccc2n1CCC2C(=O)O` (centres undefined), the Potency entry in assay [2], in assay [3], in assay [9], in [4], in assay [5] and in [7] was “inactive” throughout. Moreover, the result in [10] and in [6] was inactive.
